# Assay results reported in publication PMC11062922 (Nature Chemical Biology, 2023).
# Like-named read-outs stand apart in the source and are kept apart here.
# Assays:
# EGFR = tested on: EGFR; parameters: species or system human, MV4-11 + K-562 + COLO205 + SK-N-BE2 + OVCAR-8; conditions: read-out: apparent Kd, n = 1
# GSK3A = tested on: GSK3A; parameters: species or system human, MV4-11 + K-562 + COLO205 + SK-N-BE2 + OVCAR-8; conditions: compound concentrations:0.3nM, 1nM, 3nM, 10nM, 30nM, 100nM, 300nM, 1000nM,R2:0.98891896520214295,slope:0.86644868747919301,EC50 Standard Error, by the legend:Standard error of the EC50 estimation as provided by the drc package.
# GSK3B = tested on: GSK3B; parameters: species or system human, MV4-11 + K-562 + COLO205 + SK-N-BE2 + OVCAR-8; conditions: compound concentrations:0.3nM, 1nM, 3nM, 10nM, 30nM, 100nM, 300nM, 1000nM,R2:0.97796062612419798,slope:0.95181625856524898,EC50 Standard Error, by the legend:Standard error of the EC50 estimation as provided by the drc package.
# LATS1 = tested on: LATS1; parameters: species or system human, MV4-11 + K-562 + COLO205 + SK-N-BE2 + OVCAR-8; conditions: compound concentrations:0.3nM, 1nM, 3nM, 10nM, 30nM, 100nM, 300nM, 1000nM,R2:0.99282697672558795,slope:1.31312375653091,EC50 Standard Error, by the legend:Standard error of the EC50 estimation as provided by the drc package.
# PKN1 = tested on: PKN1; parameters: species or system human, MV4-11 + K-562 + COLO205 + SK-N-BE2 + OVCAR-8; conditions: compound concentrations:0.3nM, 1nM, 3nM, 10nM, 30nM, 100nM, 300nM, 1000nM,R2:0.99748458534068796,slope:1.1297658372901001,EC50 Standard Error, by the legend:Standard error of the EC50 estimation as provided by the drc package.
# PRKX = tested on: PRKX; parameters: species or system human, MV4-11 + K-562 + COLO205 + SK-N-BE2 + OVCAR-8; conditions: compound concentrations:0.3nM, 1nM, 3nM, 10nM, 30nM, 100nM, 300nM, 1000nM,R2:0.99104054700331501,slope:1.8352310088782899,EC50 Standard Error, by the legend:Standard error of the EC50 estimation as provided by the drc package.
# ILK = tested on: ILK; parameters: species or system human, MV4-11 + K-562 + COLO205 + SK-N-BE2 + OVCAR-8; conditions: read-out: apparent Kd; compound concentrations: 100 nM and 1000 nM (sheet 'Samples'), CATDS: 0.188303369583949; n = 1
# CDK1_CycB1 = conditions: Highest Assay Concentration (M): 9.9999999999999995E-7
# CK2alpha1 = conditions: Highest Assay Concentration (M): 9.9999999999999995E-7
# CK2alpha2 = conditions: Highest Assay Concentration (M): 9.9999999999999995E-7
# CLK2 = tested on: CLK2; parameters: species or system human, MV4-11 + K-562 + COLO205 + SK-N-BE2 + OVCAR-8; conditions: read-out: apparent Kd; compound concentrations:100 nM and 1000 nM (sheet 'Samples'); n = 1
# CAMK2D = tested on: CAMK2D; parameters: species or system human, MV4-11 + K-562 + COLO205 + SK-N-BE2 + OVCAR-8; conditions: read-out: apparent Kd, compound concentrations: 100 nM and 1000 nM (sheet 'Samples'), n = 1
# CSNK1G3 = tested on: CSNK1G3; parameters: species or system human, MV4-11 + K-562 + COLO205 + SK-N-BE2 + OVCAR-8; conditions: read-out: apparent Kd; compound concentrations: 100 nM and 1000 nM (sheet 'Samples'), CATDS: 4.4654853896455996E-3; n = 1
# ERN1 = tested on: ERN1; parameters: species or system human, MV4-11 + K-562 + COLO205 + SK-N-BE2 + OVCAR-8; conditions: read-out: apparent Kd, compound concentrations: 100 nM and 1000 nM (sheet 'Samples'), n = 1
# MAPK1 = tested on: MAPK1; parameters: species or system human, MV4-11 + K-562 + COLO205 + SK-N-BE2 + OVCAR-8; conditions: read-out: apparent Kd, compound concentrations: 100 nM and 1000 nM (sheet 'Samples'), n = 1
# STRADA = tested on: STRADA; parameters: species or system human, MV4-11 + K-562 + COLO205 + SK-N-BE2 + OVCAR-8; conditions: read-out: apparent Kd, n = 1
# TAOK3 = tested on: TAOK3; parameters: species or system human, MV4-11 + K-562 + COLO205 + SK-N-BE2 + OVCAR-8; conditions: read-out: apparent Kd; compound concentrations: 100 nM and 1000 nM (sheet 'Samples'), CATDS: 4.5729665408397397E-3; n = 1
# TBK1 = tested on: TBK1; parameters: species or system human, MV4-11 + K-562 + COLO205 + SK-N-BE2 + OVCAR-8; conditions: read-out: apparent Kd, n = 1
# CAMK4 = tested on: CAMK4; parameters: species or system human, MV4-11 + K-562 + COLO205 + SK-N-BE2 + OVCAR-8; conditions: read-out: apparent Kd; compound concentrations: 100 nM and 1000 nM (sheet 'Samples'), CATDS: 7.8205742217562803E-3; n = 1
# PRKX;PRKY = tested on: PRKX;PRKY; parameters: species or system human, MV4-11 + K-562 + COLO205 + SK-N-BE2 + OVCAR-8; conditions: read-out: apparent Kd; compound concentrations: 100 nM and 1000 nM (sheet 'Samples'), CATDS: 1.5379195282256401E-2; n = 1
# [1] = compound concentrations:100 nM and 1000 nM (sheet 'Samples')
# 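Wherever EC50 is given: competition pulldown with Kinobeads ε in cell lysates, inhibitor preincubated 45 min at 4 °C, bound kinases quantified by LC–MS/MS against DMSO control.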
# 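Wherever Kd is given: competition pulldown with Kinobeads ε in cell lysates, inhibitor preincubated 45 min at 4 °C, bound kinases quantified by LC–MS/MS against DMSO control.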
structure (smiles),measurement,setting,value
O=C1N=C(NCCc2ccc(Cl)cc2)S/C1=C\c1ccc2ncccc2c1 [RO4498479-000],potency estimated from few doses,"EGFR; compound concentrations: 100 nM and 1000 nM (sheet 'Samples'), CATDS: 6.9080879323699202E-3",1730 nM
CCn1c(-c2nonc2N)nc2c(C#CC(C)(C)O)nc(OCCN)cc21.CCn1c(-c2nonc2N)nc2c(C#CC(C)(C)O)nc(OCCN)cc21.Cl.Cl [GSK902056A],EC50,GSK3A,173 nM
same,Kd,GSK3A; read-out: apparent Kd,164 nM
same,EC50,GSK3B,296 nM
same,Kd,GSK3B; read-out: apparent Kd,288 nM
same,EC50,LATS1,87.4 nM
same,Kd,LATS1; read-out: apparent Kd,87.4 nM
same,EC50,PKN1,92.3 nM
same,Kd,PKN1; read-out: apparent Kd,92.3 nM
same,EC50,PRKX,127 nM
same,Kd,PRKX; read-out: apparent Kd,127 nM
O=C1N=C(Nc2ccccc2)S/C1=C\c1ccc2ncccc2c1 [RO4493940-000],potency estimated from few doses,ILK,1500 nM
same,IC50,CDK1_CycB1,2.88e-06 M
same,IC50,CK2alpha1,6.67e-08 M
same,IC50,CK2alpha2,5.11e-08 M
Cl.Cl.NCC(C(=O)Nc1cc(Br)c(-c2ccnc3[nH]ccc23)s1)c1ccccc1.NCC(C(=O)Nc1cc(Br)c(-c2ccnc3[nH]ccc23)s1)c1ccccc1 (stereo not shown) [GSK1269851A],potency estimated from few doses,CLK2,730 nM
Cn1ncc2c(N)ncnc21 [SKF-18267],potency estimated from few doses,CAMK2D; CATDS: 7.0756718203265796E-3,441 nM
same,potency estimated from few doses,CSNK1G3,1030 nM
same,potency estimated from few doses,"EGFR; compound concentrations: 100 nM and 1000 nM (sheet 'Samples'), CATDS: 3.5324220214717501E-3",1890 nM
same,potency estimated from few doses,ERN1; CATDS: 4.2148373609633104E-3,1180 nM
same,potency estimated from few doses,MAPK1; CATDS: 4.58474987436945E-3,974 nM
same,potency estimated from few doses,"STRADA; compound concentrations: 100 nM and 1000 nM (sheet 'Samples'), CATDS: 3.7902262633519698E-3",1540 nM
same,potency estimated from few doses,TAOK3,979 nM
same,potency estimated from few doses,"TBK1; compound concentrations: 100 nM and 1000 nM (sheet 'Samples'), CATDS: 5.0307170658674197E-3",804 nM
Cc1ccc(Nc2ccnc(Nc3ccc4c(c3)CS(=O)(=O)C4)n2)cc1O.Cl [GW579362A],potency estimated from few doses,CAMK2D; CATDS: 4.2472769063291602E-2,502 nM
same,potency estimated from few doses,MAPK1; CATDS: 2.9087751414108801E-2,1350 nM
CCOC(=O)N1CCC(n2cnc(-c3ccc(F)cc3)c2-c2ccnc(N)n2)CC1 [SB-219952],potency estimated from few doses,CAMK4,1850 nM
same,potency estimated from few doses,ERN1; CATDS: 7.4915709296516997E-3,2200 nM
O=C1NC(=O)/C(=C/c2ccc3ncccc3c2)S1 [RO4603632-000],IC50,CDK1_CycB1,8.37e-06 M
same,IC50,CK2alpha1,5.79e-07 M
same,IC50,CK2alpha2,3.72e-07 M
CN(c1ccc(NC(=O)Nc2cccc(Cl)c2)cc1)c1ccnc(N)n1.Cl [GW830707A],potency estimated from few doses,PRKX;PRKY,134 nM
CNC(=O)c1ccccc1Nc1nc(Nc2ccc(N3CCOCC3)cc2)ncc1Cl.Cl [GSK1576028A],potency estimated from few doses,EGFR; [1],580 nM
same,potency estimated from few doses,TBK1; [1],395 nM
CN(c1ccc(NC(=O)N2CCN(CCCN3CCOCC3)CC2)cc1)c1ccnc(Nc2ccc(CS(C)(=O)=O)cc2)n1.Cl [GW830899A],potency estimated from few doses,CAMK2D; CATDS: 3.7668858732559402E-2,430 nM
same,potency estimated from few doses,"EGFR; compound concentrations: 100 nM and 1000 nM (sheet 'Samples'), CATDS: 1.7872150639672801E-2",2150 nM
same,potency estimated from few doses,MAPK1; CATDS: 2.6373806441713499E-2,807 nM
Cc1cccc(Nc2nc(N[C@H]3CCCC[C@H]3N)ncc2C(N)=O)c1.Cl [GSK986310C],potency estimated from few doses,STRADA; [1],2120 nM
COc1ccc(Nc2ncc(C#N)c(Nc3ccccc3C(N)=O)n2)cc1N1CCN(C)CC1.Cl [GSK1558669A],potency estimated from few doses,ERN1; CATDS: 5.84806980625629E-3,2140 nM
same,potency estimated from few doses,"TBK1; compound concentrations: 100 nM and 1000 nM (sheet 'Samples'), CATDS: 1.0324038658374401E-2",172 nM
